Experiment [1] can be described thus: Caspase-3/7 induction in HepG2 cells by small molecules, qHTS assay (AID 1346978). Further: nearly all actives have a fitted effect of over 15% in size. Further: potency means the concentration at half of the fitted maximal effect. In outline: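 Caspase-3/7 induction was measured by Caspase-Glo 3/7 luminescence (30 min, room temperature) after a 17 hr compound exposure of wild-type HepG2 cells seeded at 2,000 per well and pre-incubated 5 hr.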
Experiment [2] in a line: Caspase-3/7 induction in CHO-K1 cells by small molecules, qHTS cell viability counter screen (AID 1346979). Further: nearly all actives have a fitted effect of over 35% in size. Further: potency means the concentration at half of the fitted maximal effect. The procedure, abridged: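 Seeding: 1,500 CHO-K1 cells/well. Rest: 5hr, 37C. Treatment: compounds in DMSO, 16hr. Read: CellTiter-Fluor, 1hr, fluorescence.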
The nature of experiment [3]: Caspase-3/7 induction in CHO-K1 cells by small molecules, qHTS assay (AID 1346980). Further: nearly all actives have a fitted effect of over 15% in size. In outline: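 Luminescent Caspase-Glo 3/7 read (30min, room temperature) quantified apoptosis induction. Cells were wild-type CHO-K1, treated with compound for 17hr at 37 C and 5% CO2.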
A general note: qHTS replaces the single test concentration by a dilution series.

Experiment [4] in a line: Caspase-3/7 induction in HepG2 cells by small molecules, qHTS cell viability counter screen (AID 1346981). Further: series mostly up to about 92 µM; nearly all actives have a fitted effect of over 30% in size. In outline:
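CellTiter-Fluor fluorescence measured viability in the same wells used for Caspase-Glo 3/7. HepG2 (wild type) at 2,000 cells/well were pre-incubated 5 hr, dosed, and given reagent at 16 hr, with 1 hr further at 37C.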

Experiment [5] concerns the target Nuclear receptor subfamily 1 group I member 2 (Homo sapiens) (UniProt O75469). The experiment can be described thus: Human pregnane X receptor (PXR) small molecule agonists, qHTS assay (AID 1346982). Further: nearly all actives have a fitted effect of over 35% in size. Further: potency means the concentration at half of the fitted maximal effect. The procedure, abridged:
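Agonist mode: luminescence from ONE-Glo after 24 h compound exposure at 37C in HepG2 cells carrying hPXR-responsive CYP3A4 luciferase, plated in charcoal-stripped serum medium 5 h beforehand.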

In experiment [6] the target is Acetylcholinesterase (Homo sapiens) (UniProt P22303). As to the kind of experiment: Acetylcholinesterase (AChE) small molecule antagonists: colormetric cell-based qHTS assay (AID 1347395; calls by dose curve; further: nearly all actives have a fitted effect of over 30% in size; further: potency means the concentration at half of the fitted maximal effect). The procedure, abridged:
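Quantitative HTS in attached SH-SY5Y cells: 30 min compound exposure, then 90 min with acetylthiocholine and DTNB at 37 C; colour from thiocholine reports AChE activity.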

The target is the same in experiment [7]. As to the kind of experiment: Acetylcholinesterase (AChE) small molecule antagonists: enzyme-based qHTS assay (AID 1347397; calls by dose curve; further: nearly all actives have a fitted effect of over 55% in size). Conditions: Potency: AChE enzyme activity inhibition. In outline: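 Colorimetric DTNB readout of acetylthiocholine hydrolysis, 10 min at room temperature, after 30 min room-temperature exposure of 50 mU/mL recombinant human enzyme to compound; DMSO vehicle control.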

Experiment [8] has the same target. As to the kind of experiment: Acetylcholinesterase (AChE) small molecule antagonists: fluorescence cell-based qHTS assay (AID 1347398; calls by dose curve; further: nearly all actives have a fitted effect of over 50% in size; further: potency means the concentration at half of the fitted maximal effect). As to conditions: Potency: AChE activity. The procedure, abridged:
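Cellular AChE activity read as thiocholine from acetylthiocholine hydrolysis, detected by Thiolite Green fluorescence at 490/520 nm after 40 min at room temperature. Compounds were pre-incubated 30 min at 37 C on adherent SH-SY5Y cells.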

Experiment [9] has the same target. The experiment can be described thus: Acetylcholinesterase (AChE) small molecule antagonists: enzyme-based qHTS assay with human liver microsomes (AID 1347399; calls by dose curve; further: nearly all actives have a fitted effect of over 60% in size). As to conditions: Potency: qHTS inhibition. In outline: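 Recombinant human AChE (50 mU/mL in the enzyme mix) and human liver microsomes (0.25 mg/mL final) were preincubated with compound and NADPH (0.25 mg/mL final) for 30 min at 37 C. Acetylthiocholine/DTNB was then added; thiocholine was read colorimetrically after 10 min at room temperature.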

Experiment [10] deals with Cytochrome P450 2D6 (Homo sapiens) (UniProt P10635). As to the kind of experiment: Cytochrome P450 Family 2 Subfamily D Member 6 (CYP2D6) small molecule antagonists: luciferase reporter qHTS assay (AID 1671196). Further: nearly all actives have a fitted effect of over 50% in size. Further: potency means the concentration at half of the fitted maximal effect. The procedure, abridged:
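CYP2D6 activity was followed as luminescence from its luciferin product after a 1 h NADPH-driven reaction at room temperature. Enzyme-substrate mix and compound were pre-incubated for 10 min, and the signal was read 20 min after adding detection reagent.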
In general terms: Reporter assays use an easily measured gene product as a stand-in for the process of interest.

Experiment [11] addresses Cytochrome P450 2C19 (Homo sapiens) (UniProt P33261). As to the kind of experiment: Cytochrome P450 Family 2 Subfamily C Member 19 (CYP2C19) small molecule antagonists: luciferase reporter qHTS assay (AID 1671197). Further: nearly all actives have a fitted effect of over 65% in size. Further: potency means the concentration at half of the fitted maximal effect. The procedure, abridged:
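Compounds were tested on CYP2C19 activity via proluciferin conversion to luciferin. The 37C, 1 h reaction followed NADPH addition; detection reagent stopped it.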

Experiment [12] addresses Cytochrome P450 2C9 (Homo sapiens) (UniProt P11712). The experiment can be described thus: Cytochrome P450 Family 2 Subfamily C Member 9 (CYP2C9) small molecule antagonists: luciferase reporter qHTS assay (AID 1671198). Further: nearly all actives have a fitted effect of over 50% in size. Further: potency means the concentration at half of the fitted maximal effect. The procedure, abridged: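 Enzyme-substrate mix preincubated with compound 10 min at room temperature; reaction started with NADPH regeneration solution, 1 h 37C. Luminescent luciferin product read after 20 min detection reagent.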

Experiment [13] concerns the target Cytochrome P450 1A2 (Homo sapiens) (UniProt P05177). The experiment can be described thus: Cytochrome P450 Family 1 Subfamily A Member 2 (CYP1A2) small molecule antagonists: luciferase reporter qHTS assay (AID 1671199). Further: nearly all actives have a fitted effect of over 50% in size. Further: potency means the concentration at half of the fitted maximal effect. In outline: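 Luminescence from luciferin formed by CYP1A2 from a proluciferin substrate, read 20 min after detection reagent. Compound was pre-incubated 10 min with enzyme-substrate, and reaction started with NADPH regeneration solution for 1 h at room temperature; furafylline control.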

The target in experiment [14] is Voltage-gated inwardly rectifying potassium channel KCNH2 (Homo sapiens) (UniProt Q12809). The experiment can be described thus: Human Ether-a-go-go-Related Gene (hERG) channel small molecule antagonists: fluorescence cell-based qHTS assay (AID 1671200). In outline: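 First, 1000 cells per well are seeded and cultured overnight at 37 C. Next, FluxOR II dye is loaded for 1 h at room temperature, protected from light. After 10 more minutes, stimulus is added and fluorescence is read.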
(The hERG channel carries a current that helps repolarise heart muscle cells.)

Experiment [15] has as its target Cytochrome P450 3A4 (Homo sapiens) (UniProt P08684). As to the kind of experiment: Cytochrome P450 Family 3 Subfamily A Member 4 (CYP3A4) small molecule antagonists: luciferase reporter qHTS assay (AID 1671201). In outline:
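Enzyme and proluciferin substrate are mixed with test chemicals for 10 min, then NADPH regeneration system drives turnover for 1 h at room temperature. A detection reagent halts the reaction; luminescence after 20 min gives relative activity.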

Molecules are shown by their SMILES. Several values for one entry are separate records, joined by “and”; a condition that tells them apart may be missing. Equal values may be shown once. Inconclusive results are not listed. The source holds several records for some structures; these can differ, active in one and inactive in another. Activity calls are given as the source filed them. Unless noted, the call rests on the fitted dose curve; in most records, active means well fitted curve in the direction sought with a large enough effect in the repeat runs; inconclusive means weak or mixed curves; inactive means no such curve, though single readings can be large; an effect the other way counts as inactive or inconclusive.

Voltage-gated inwardly rectifying potassium channel KCNH2 (Homo sapiens), sequence (Q12809 whole entry, looked up): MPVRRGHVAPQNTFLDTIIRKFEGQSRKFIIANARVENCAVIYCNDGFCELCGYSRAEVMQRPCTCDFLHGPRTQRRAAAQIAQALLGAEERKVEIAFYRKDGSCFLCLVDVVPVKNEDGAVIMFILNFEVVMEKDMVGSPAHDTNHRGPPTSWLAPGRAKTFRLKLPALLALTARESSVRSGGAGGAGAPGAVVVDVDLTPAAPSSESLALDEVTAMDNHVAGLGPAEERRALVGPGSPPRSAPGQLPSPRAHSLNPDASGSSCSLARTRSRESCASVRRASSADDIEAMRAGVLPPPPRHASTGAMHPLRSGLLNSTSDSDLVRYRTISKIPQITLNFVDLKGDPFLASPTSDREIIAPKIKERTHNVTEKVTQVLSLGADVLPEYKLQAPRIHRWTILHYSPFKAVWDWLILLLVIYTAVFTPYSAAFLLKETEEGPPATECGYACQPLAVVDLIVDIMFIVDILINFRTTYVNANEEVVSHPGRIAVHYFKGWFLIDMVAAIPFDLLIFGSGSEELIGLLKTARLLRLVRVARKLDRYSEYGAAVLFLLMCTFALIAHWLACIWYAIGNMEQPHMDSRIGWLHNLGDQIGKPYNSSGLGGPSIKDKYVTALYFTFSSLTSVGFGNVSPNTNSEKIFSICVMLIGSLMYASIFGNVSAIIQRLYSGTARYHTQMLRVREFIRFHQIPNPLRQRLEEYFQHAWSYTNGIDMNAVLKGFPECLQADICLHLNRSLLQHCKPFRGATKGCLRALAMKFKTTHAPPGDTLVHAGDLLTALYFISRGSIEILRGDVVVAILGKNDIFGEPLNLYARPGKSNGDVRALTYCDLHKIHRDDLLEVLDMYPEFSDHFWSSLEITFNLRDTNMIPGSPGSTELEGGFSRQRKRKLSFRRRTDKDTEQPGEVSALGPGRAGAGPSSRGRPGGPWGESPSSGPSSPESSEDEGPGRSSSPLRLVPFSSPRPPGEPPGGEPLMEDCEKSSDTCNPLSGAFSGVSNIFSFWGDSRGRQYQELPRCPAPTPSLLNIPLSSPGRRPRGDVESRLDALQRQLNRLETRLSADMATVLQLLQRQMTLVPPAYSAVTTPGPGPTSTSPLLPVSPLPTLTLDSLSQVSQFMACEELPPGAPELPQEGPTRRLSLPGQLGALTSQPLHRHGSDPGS
Acetylcholinesterase (Homo sapiens), sequence (P22303 whole entry, looked up): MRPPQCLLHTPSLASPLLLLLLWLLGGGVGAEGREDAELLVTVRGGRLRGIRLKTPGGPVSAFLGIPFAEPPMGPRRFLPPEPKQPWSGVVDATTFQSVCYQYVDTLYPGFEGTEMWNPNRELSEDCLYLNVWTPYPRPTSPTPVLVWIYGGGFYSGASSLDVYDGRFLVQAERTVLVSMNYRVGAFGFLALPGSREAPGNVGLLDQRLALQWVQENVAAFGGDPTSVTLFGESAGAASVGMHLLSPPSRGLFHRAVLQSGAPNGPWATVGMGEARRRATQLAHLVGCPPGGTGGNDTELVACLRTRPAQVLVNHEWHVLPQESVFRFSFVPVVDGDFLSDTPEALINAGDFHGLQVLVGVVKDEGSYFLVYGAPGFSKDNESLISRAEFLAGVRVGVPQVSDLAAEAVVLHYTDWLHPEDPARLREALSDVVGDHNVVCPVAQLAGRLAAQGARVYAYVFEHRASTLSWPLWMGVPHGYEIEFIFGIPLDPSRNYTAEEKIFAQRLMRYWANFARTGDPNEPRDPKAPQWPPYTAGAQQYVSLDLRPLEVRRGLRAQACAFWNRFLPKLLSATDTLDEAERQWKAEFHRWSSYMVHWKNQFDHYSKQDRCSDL
Nuclear receptor subfamily 1 group I member 2 (Homo sapiens), sequence (O75469 whole entry, looked up): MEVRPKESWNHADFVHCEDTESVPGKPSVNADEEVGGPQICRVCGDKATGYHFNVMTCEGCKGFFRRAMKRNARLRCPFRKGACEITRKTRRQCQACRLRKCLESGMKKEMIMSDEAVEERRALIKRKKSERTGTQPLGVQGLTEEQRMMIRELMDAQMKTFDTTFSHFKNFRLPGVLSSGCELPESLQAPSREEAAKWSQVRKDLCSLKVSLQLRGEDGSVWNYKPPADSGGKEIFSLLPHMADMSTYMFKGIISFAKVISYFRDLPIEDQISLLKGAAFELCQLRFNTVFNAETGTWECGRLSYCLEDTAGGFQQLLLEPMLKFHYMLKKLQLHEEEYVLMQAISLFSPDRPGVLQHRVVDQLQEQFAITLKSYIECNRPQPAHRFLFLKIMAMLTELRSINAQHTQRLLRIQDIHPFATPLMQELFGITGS
Cytochrome P450 2C9 (Homo sapiens), sequence (P11712 whole entry, looked up): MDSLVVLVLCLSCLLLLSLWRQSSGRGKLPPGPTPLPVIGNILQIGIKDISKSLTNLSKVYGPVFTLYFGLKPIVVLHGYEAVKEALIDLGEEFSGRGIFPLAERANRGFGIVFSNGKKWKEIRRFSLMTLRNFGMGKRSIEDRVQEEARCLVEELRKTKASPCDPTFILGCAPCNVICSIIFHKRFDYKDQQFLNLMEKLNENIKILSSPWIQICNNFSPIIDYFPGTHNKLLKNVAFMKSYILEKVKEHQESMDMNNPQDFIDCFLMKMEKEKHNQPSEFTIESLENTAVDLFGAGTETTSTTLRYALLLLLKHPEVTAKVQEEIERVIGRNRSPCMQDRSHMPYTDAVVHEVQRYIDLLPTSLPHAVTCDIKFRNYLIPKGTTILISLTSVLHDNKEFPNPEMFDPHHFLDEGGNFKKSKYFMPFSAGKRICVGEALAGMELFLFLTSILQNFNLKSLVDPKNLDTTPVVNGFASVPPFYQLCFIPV
Cytochrome P450 2C19 (Homo sapiens), sequence (P33261 whole entry, looked up): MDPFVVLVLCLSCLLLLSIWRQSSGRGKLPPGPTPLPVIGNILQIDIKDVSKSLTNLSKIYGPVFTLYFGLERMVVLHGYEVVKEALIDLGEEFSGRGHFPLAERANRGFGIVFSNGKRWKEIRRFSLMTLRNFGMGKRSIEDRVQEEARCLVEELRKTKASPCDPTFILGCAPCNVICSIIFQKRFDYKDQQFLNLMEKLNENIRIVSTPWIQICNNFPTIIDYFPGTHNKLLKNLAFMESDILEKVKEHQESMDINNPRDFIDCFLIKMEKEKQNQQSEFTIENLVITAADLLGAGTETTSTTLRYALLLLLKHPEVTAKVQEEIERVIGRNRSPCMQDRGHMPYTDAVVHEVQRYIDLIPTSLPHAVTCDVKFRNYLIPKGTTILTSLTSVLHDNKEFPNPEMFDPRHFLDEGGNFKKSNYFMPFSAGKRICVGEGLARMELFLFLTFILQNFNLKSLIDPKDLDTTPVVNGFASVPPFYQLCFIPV
Cytochrome P450 1A2 (Homo sapiens), sequence (P05177 whole entry, looked up): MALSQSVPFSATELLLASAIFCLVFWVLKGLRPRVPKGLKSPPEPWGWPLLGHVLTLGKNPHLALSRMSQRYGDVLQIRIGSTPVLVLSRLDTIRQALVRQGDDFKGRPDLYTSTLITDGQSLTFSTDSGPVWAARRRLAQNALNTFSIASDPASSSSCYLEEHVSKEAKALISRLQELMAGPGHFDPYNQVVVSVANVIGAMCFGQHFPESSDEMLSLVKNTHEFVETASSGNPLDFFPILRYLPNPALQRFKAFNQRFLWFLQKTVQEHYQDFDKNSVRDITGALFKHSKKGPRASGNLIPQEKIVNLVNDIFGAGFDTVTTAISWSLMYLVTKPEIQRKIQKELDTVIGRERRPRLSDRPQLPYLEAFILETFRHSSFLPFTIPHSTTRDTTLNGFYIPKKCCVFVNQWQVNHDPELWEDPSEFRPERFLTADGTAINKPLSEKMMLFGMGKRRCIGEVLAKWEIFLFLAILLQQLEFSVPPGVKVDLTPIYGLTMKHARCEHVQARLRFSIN
Cytochrome P450 2D6 (Homo sapiens), sequence (P10635 whole entry, looked up): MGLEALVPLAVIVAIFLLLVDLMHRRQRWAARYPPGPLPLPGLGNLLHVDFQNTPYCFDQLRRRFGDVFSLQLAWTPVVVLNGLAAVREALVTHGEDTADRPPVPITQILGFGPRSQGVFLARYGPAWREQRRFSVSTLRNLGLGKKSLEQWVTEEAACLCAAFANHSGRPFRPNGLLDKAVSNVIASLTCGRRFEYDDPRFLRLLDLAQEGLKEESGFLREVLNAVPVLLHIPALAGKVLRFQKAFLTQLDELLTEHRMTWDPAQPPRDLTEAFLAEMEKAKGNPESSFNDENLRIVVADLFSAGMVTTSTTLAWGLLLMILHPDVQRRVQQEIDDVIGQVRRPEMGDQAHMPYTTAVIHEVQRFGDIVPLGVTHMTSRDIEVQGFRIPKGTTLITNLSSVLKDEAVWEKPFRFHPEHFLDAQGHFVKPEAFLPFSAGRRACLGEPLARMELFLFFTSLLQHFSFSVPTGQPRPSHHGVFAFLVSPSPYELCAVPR
Cytochrome P450 3A4 (Homo sapiens), sequence (P08684 whole entry, looked up): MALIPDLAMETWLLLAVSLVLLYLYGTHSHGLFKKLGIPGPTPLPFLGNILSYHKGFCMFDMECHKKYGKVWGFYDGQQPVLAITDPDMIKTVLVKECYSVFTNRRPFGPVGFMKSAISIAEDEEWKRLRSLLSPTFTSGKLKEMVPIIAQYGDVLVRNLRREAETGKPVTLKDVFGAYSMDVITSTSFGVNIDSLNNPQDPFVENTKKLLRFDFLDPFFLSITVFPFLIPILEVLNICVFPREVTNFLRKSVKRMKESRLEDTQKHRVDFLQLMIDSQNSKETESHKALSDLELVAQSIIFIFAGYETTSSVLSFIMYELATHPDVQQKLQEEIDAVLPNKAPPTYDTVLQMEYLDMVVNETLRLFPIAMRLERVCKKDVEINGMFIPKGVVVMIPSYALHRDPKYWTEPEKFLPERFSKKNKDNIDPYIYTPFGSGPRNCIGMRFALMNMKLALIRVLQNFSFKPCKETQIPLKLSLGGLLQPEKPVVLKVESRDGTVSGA

In the case of `COP(=S)(OC)Oc1ccc([N+](=O)[O-])cc1`, the Potency result in experiment [1], in [3], in experiment [4], in [5], in [7] and in experiment [9] was “inactive” each time. Also, the Potency entry in experiment [14] is “inactive”. Also, the Potency is 68.7 µM (active) and inactive in [2]; 25.2 µM (active) in [6]; “inactive and 35.6 µM (active)” in experiment [8]; “inactive and 35.6 µM (active)” in experiment [10]; 8.95 µM (active) and 2.52 µM (active) in experiment [11]; 35.6 µM (active) and 12.6 µM (active) in experiment [12]. The Potency in [13] is 7.11 µM (active) and 2 µM (active).
Take `Cc1c(COC(=O)[C@@H]2[C@H](/C=C(\Cl)C(F)(F)F)C2(C)C)cccc1-c1ccccc1`: the Potency entry in [1], in experiment [3], in experiment [4], in experiment [6], in [7] and in experiment [8] was “inactive” each time. The Potency entry in experiment [9], in experiment [10], in [13] and in experiment [14] was “inactive” throughout. The Potency was 43.1 µM (active) in experiment [2]; 26.7 µM (active) and inactive in [5]; 7.79 µM (active) and 8.91 µM (active) in [11]; 19.6 µM (active) and 11.2 µM (active) in experiment [12].
Turning to `C=CCc1ccc2c(c1)OCO2`, the Potency in experiment [1] is 43.5 µM (active) and inactive; in experiment [5], 61.4 µM (active) and inactive; in experiment [13], 28.3 µM (active). Also, the Potency result in experiment [2], in experiment [3], in experiment [4], in experiment [6], in [7] and in experiment [8] was “inactive” each time. The Potency entry in experiment [9], in experiment [10], in experiment [11], in [12], in experiment [14] and in experiment [15] was “inactive” each time.
For `CNC(=O)N(C)c1nnc(C(C)(C)C)s1`, the Potency result in [1], in experiment [2], in experiment [3], in experiment [4], in [6] and in experiment [7] was “inactive” throughout. In addition, the Potency entry in [8], in experiment [9], in experiment [10], in [12] and in experiment [14] was “inactive” throughout. Further, the Potency in experiment [5] was 54.5 µM (active); in [11], 39.9 µM (active) and inactive; in experiment [13], 39.9 µM (active).
As for `Nn1cnnc1`, the Potency entry in experiment [1], in experiment [2], in experiment [3], in experiment [4], in experiment [5] and in [6] was “inactive” throughout. Also, the Potency result in [7], in experiment [8], in [9], in experiment [10], in [14] and in [15] was “inactive” each time. The Potency in experiment [11] was 19.3 µM (active) and 71 µM (active); in experiment [12] it was 34.4 µM (active).
In the case of `C=C(C)C(=O)OCC1CO1` (stereo unspecified), the Potency entry in experiment [1], in experiment [2], in [3], in experiment [4], in experiment [5] and in experiment [6] was “inactive” throughout. The Potency entry in experiment [7], in [8], in [9], in experiment [10], in experiment [11] and in experiment [12] was “inactive” in each case. The Potency result in experiment [13], in experiment [14] and in experiment [15] was “inactive” each time.

Source of the values: PubChem BioAssay (Tox21).
